{
  "source": "the supplement of paper PMC10941209",
  "note": "Values without a mark were called inactive.",
  "data": [
    {"test_system": "Toxoplasma gondii RH 2F1 tachyzoites (intracellular in HFF)", "test": "parasite survival relative to DMSO control; higher = less antiparasitic activity, active = 20 or less", "conditions": "1 µM; 72 h", "method_in_brief": "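Toxoplasma gondii RH-2F1 tachyzoites expressing β-galactosidase (5 × 10^3 per well) were used to infect HFF cells at 5 × 10^3 cells/well in 96-well plates for 3 h in D2 medium. Cells then received compound at 1 μM for 72 h at 37°C in 5% CO2, were lysed for 15 min, and were given CPRG, with absorbance at 570 nm read after 30 min. Survival denotes this signal as a percentage of DMSO-treated infected controls. Each value reflects 2 or more biological replicates.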", "values": [
      {"molecule": "O=C(O)c1ccc(-n2nc(-c3ccccc3O)nc2-c2ccccc2O)cc1", "parasite survival": "25.7%"},
      {"molecule": "C[Si]1(C)CCN(Cc2cc(-c3ccc(Cl)cc3)n(-c3ccc(Cl)cc3)n2)CC1", "parasite survival": "13.7% (active)"},
      {"molecule": "Nc1nc(-c2ccccc2)nc2c1ncn2[C@@H]1O[C@H](COS(=O)(=O)NC(=O)c2ccccc2O)[C@@H](O)[C@H]1O", "parasite survival": "60.7%"},
      {"molecule": "CC[C@@H](CO)NCCN[C@@H](CC)CO", "parasite survival": "55.4%"},
      {"molecule": "CC(N)C12CC3CC(CC(C3)C1)C2", "note": "(stereo not given)", "parasite survival": "78.3%"},
      {"molecule": "COC(=O)Nc1nc2cc(Sc3ccccc3)ccc2[nH]1", "parasite survival": "25.4%"},
      {"molecule": "Cc1oncc1C(=O)Nc1ccc(C(F)(F)F)cc1", "parasite survival": "77.7%"},
      {"molecule": "CN1C(=O)C(c2ccccc2)C(=O)N(c2ccccc2)c2cc(C(F)(F)F)ccc21", "note": "(stereo not given)", "parasite survival": "79.5%"},
      {"molecule": "Oc1c(C(Nc2nc3ccccc3s2)c2ccc(OC(F)F)cc2)ccc2cccnc12", "note": "(stereo not given)", "parasite survival": "4.28% (active)"},
      {"molecule": "COc1ccccc1CN[C@H]1C2CCN(CC2)[C@H]1C(c1ccccc1)c1ccccc1", "parasite survival": "37.5%"},
      {"molecule": "Nc1nc(NC2Cc3ccc(F)cc3C2)nc(N2CCCCC2)n1", "note": "(stereo not given)", "parasite survival": "41.9%"},
      {"molecule": "Nc1ccc(-c2nc3cc(C(F)(F)F)ccc3n2C23CC4CC(CC(C4)C2)C3)cc1", "parasite survival": "53%"},
      {"molecule": "NS(=O)(=O)c1ccc(NC(=O)NC(c2ccccc2)c2ccccc2)cc1", "parasite survival": "32%"},
      {"molecule": "CCCCCOc1ccc(/C=C2\\Oc3c(ccc(O)c3O)C2=O)c(O)c1", "parasite survival": "48.2%"},
      {"molecule": "C(=C\\c1nc2ccccc2[nH]1)/c1ccc2c(c1)OCO2", "parasite survival": "22.1%"},
      {"molecule": "C[C@H](c1cccc2ccccc12)N(C)Cc1ccccc1", "parasite survival": "44.4%"},
      {"molecule": "Oc1ccc2[nH]c(-c3ccccc3)nc2c1", "parasite survival": "66.2%"},
      {"molecule": "CCCCOC(=O)Nc1cc2nc(C3CCCCC3)[nH]c2cc1N(CC)CC", "parasite survival": "5.06% (active)"},
      {"molecule": "O=[N+]([O-])c1cn2c(n1)OC[C@@H](OCc1ccc(OC(F)(F)F)cc1)C2", "parasite survival": "45.2%"},
      {"molecule": "COc1cc(Cc2cnc(N)nc2N)cc(OC)c1OC", "parasite survival": "52.6%"},
      {"molecule": "CN(C)CCCOc1ccc(-c2ccc3ncc4c(c3c2)n(C2CCOCC2)c(=O)n4C)cn1", "parasite survival": "50.5%"},
      {"molecule": "O=C(Nc1nnc(-c2ccccc2)o1)c1ccc(F)cc1", "parasite survival": "52.8%"},
      {"molecule": "COc1ccc(NC(=O)CC2Sc3ncnn3C2=O)cc1", "note": "(stereo not given)", "parasite survival": "22.1%"},
      {"molecule": "N#C/C(=C1/SC[C@H](c2ccc(Cl)cc2Cl)S1)n1ccnc1", "parasite survival": "41.2%"},
      {"molecule": "CC(=O)N1c2ccccc2NC2=C(C(=O)CC(C)(C)C2)C1c1ccc(OCc2ccccc2)cc1", "note": "(stereo not given)", "parasite survival": "46.7%"}
    ]}
  ]
}
